Experimental data from PubChem BioAssay AID504452 (The Scripps Research Institute Molecular Screening Center, 2011).
Calls of active or inactive are those of the source. No stated cut-off is given here; in the data, active means activation above about 85%; inactive means the rest.

Molecular target: Peroxisome proliferator-activated receptor gamma (Homo sapiens) (UniProt P37231)
Test: PPARg partial agonist activation, primary screen, cell-based, luciferase reporter, luminescence (AID 504452);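 further: Cos-1 cells carrying PPARgamma and a response element luciferase reporter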
Conditions: at 5 µM, stronger effect = higher value; activation (% of full agonist control): measured here: relative to full agonist control

Sequence of Peroxisome proliferator-activated receptor gamma (Homo sapiens) (P37231 whole entry, looked up): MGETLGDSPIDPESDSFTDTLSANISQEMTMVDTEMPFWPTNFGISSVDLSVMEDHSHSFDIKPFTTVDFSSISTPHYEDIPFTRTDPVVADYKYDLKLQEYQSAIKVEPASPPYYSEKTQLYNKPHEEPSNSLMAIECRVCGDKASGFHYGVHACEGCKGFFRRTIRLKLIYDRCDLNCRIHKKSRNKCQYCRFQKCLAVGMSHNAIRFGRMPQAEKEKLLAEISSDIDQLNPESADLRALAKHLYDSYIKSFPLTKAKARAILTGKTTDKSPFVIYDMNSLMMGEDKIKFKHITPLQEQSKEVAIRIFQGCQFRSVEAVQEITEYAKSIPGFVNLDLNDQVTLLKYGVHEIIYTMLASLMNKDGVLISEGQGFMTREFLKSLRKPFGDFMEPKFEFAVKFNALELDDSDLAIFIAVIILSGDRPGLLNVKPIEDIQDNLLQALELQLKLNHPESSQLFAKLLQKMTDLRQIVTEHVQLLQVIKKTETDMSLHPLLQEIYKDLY

Row | SMILES | activation (% of full agonist control) [%] | activation (% of partial agonist control)
1 | COc1ccc(CCn2c(C)cc(C(=O)CN3C(=O)C(=O)N(C4CCCC4)C3=O)c2C)cc1OC | 27.1 | 60% (inactive)
2 | CCOc1ccc(C2c3[nH]c4ccccc4c3CCN2Cc2cccn2-c2ncccn2)cc1 (configuration not stated) | 39.5 | 87.5% (active)
3 | O=C(O)CC(NC(=O)C(c1ccccc1)c1ccccc1)c1ccc(F)cc1 (configuration not stated) | 27.7 | 61.3% (inactive)
4 | CN(CCNC(=O)C1CCCN(c2ncnc3c2nc2n3CCCCC2)C1)Cc1ccccc1 (configuration not stated) | 49 | 109% (active)
5 | Cc1[nH][nH]c(=O)c1C(c1c(C)[nH][nH]c1=O)c1cn(Cc2cccc3ccccc23)c2ccccc12 | 37.6 | 83.3% (inactive)
6 | O=C(CN1c2cccc3cccc(c23)S1(=O)=O)N1CCN(c2ccc(F)cc2)CC1 | 34.1 | 75.5% (inactive)
7 | Cc1ccccc1NC(=O)CC1C(=O)Nc2ccccc2N1CC(=O)N(C)C1CCS(=O)(=O)C1 (configuration not stated) | 47 | 104% (active)
8 | CC(=O)N1N=C(c2ccccc2)CC1c1cn(Cc2ccccc2)c2ccccc12 (configuration not stated) | 44.7 | 99% (active)
9 | O=C(OCC1OC(Oc2ccc(O)cc2)C(O)C(O)C1O)c1ccccc1 (configuration not stated) | 9.83 | 21.8% (inactive)
10 | COc1ccc(CNC(=O)Cn2c(=O)n(CCC(=O)N3CCCCC3)c(=O)c3sccc32)cc1 | 46.4 | 103% (active)
11 | COc1ccc(N2CCN(C3CC(=O)N(Cc4ccc(N5CCCC5=O)cc4)C3=O)CC2)cc1 (configuration not stated) | 27.6 | 61.2% (inactive)
12 | COc1ccc(N(CC(=O)N2c3ccccc3CC2C)S(=O)(=O)c2c(C)nn(C)c2C)cc1 (configuration not stated) | 32.3 | 71.5% (inactive)
13 | COC(=O)C1=CN(Cc2ccc(F)cc2)C=C(C(=O)OC)C1c1ccc(O)c(OC)c1 | 26.8 | 59.4% (inactive)
14 | Cc1cc(N2C(=O)C(O)=C(C(=O)c3ccc(C)o3)C2c2cccc(Oc3ccccc3)c2)no1 (configuration not stated) | 34.1 | 75.5% (inactive)
15 | O=C1C(=O)N(CC2CCCO2)C(c2ccco2)/C1=C(/O)c1ccc(F)cc1 (configuration not stated) | 15 | 33.1% (inactive)
16 | c1ccc(CCN2CN(CCCN3CCOCC3)c3nc4ccccc4n3C2)cc1 | 24.6 | 54.4% (inactive)
17 | Cc1cccc(N2CCN(C(=O)c3cccc(N4C(=O)C5CC=CC(C)C5C4=O)c3)CC2)c1C (configuration not stated) | 16.4 | 36.3% (inactive)
18 | O=C(CN1CCOC1=O)N1CCCC(N2CCN(c3cccc(C(F)(F)F)c3)CC2)C1 (configuration not stated) | 26.5 | 58.8% (inactive)

Row | SMILES | activation (% of full agonist control) [%] | activation (% of partial agonist control)
19 | O=C(NCCCn1ccnc1)C(=O)NCC(c1cccnc1)N1CCN(c2ccc(F)cc2)CC1 (configuration not stated) | 31.2 | 69% (inactive)
20 | O=C1C(=O)N(Cc2cccnc2)C(c2cccc(F)c2)/C1=C(/O)c1ccc2c(c1)OCO2 (configuration not stated) | 35.2 | 77.9% (inactive)
21 | N=c1c(C(=O)NCCc2ccccc2)cc2c(=O)n3ccccc3nc2n1CC1CCCO1 (configuration not stated) | 34.6 | 76.7% (inactive)
22 | COc1cc2c(C(=O)N3CCN(c4ccccc4F)CC3)cn(C)c(=O)c2cc1OC | 24.1 | 53.4% (inactive)
23 | O=C(NC(Cc1ccccc1)C(=O)O)/C(=C/c1ccc(Cl)cc1)NC(=O)c1ccco1 (configuration not stated) | 24.4 | 54% (inactive)
24 | Cc1c(CNCCC2=CCCCC2)c(C(=O)O)c(C)n1Cc1ccccc1 | 10 | 22.2% (inactive)
25 | COc1cccc(NC(=O)c2ccc3c(c2)N(CC(=O)N2CCOCC2)C(=O)C(C)(C)O3)c1 | 32.5 | 71.9% (inactive)
26 | COc1ccc(NC(=O)C(=O)c2cn(CC(=O)N3CCCC3)c3ccccc23)c(OC)c1 | 32.9 | 72.7% (inactive)
27 | COC(=O)c1ccc(NC(=O)C(=O)c2cn(CC(=O)N3CCOCC3)c3ccccc23)cc1 | 32.1 | 71.1% (inactive)
28 | O=C(Cn1c(=O)c(=O)n(Cc2ccccc2)c2ccc(Cl)cc21)Nc1cccc(F)c1 | 25.4 | 56.2% (inactive)
29 | CC(=O)N1CCN(C(=O)c2ccccc2NS(=O)(=O)c2ccc(F)cc2)CC1 | 30.5 | 67.6% (inactive)
30 | COc1ccc(N2CCN(C(=O)CNC(=O)Cn3c(C)cc4ccccc4c3=O)CC2)cc1 | 33.3 | 73.7% (inactive)
31 | Cc1cc(C(=O)CN2C(=O)C(=O)N(Cc3ccccc3)C2=O)c(C)n1Cc1ccc(F)cc1 | 38 | 84.1% (inactive)
32 | Cc1cc(C)c2nc(N3C(=O)C(O)=C(C(=O)c4ccco4)C3c3ccc(O)cc3)sc2c1 (configuration not stated) | 40.2 | 89.1% (active)
33 | Cc1ccc2nc(N3C(=O)C(O)=C(C(=O)c4ccc(C)o4)C3c3ccco3)sc2c1 (configuration not stated) | 45.8 | 101% (active)
34 | O=C(c1cccc(N2C(=O)C3C4C=CC(C4)C3C2=O)c1)N1CCN(c2ccccc2Cl)CC1 (configuration not stated) | 41.1 | 91% (active)
35 | O=C(c1ccccc1)c1ccc(NCCCn2ccnc2)c([N+](=O)[O-])c1 | 26.9 | 59.6% (inactive)
36 | Cc1ccc(C)c(S(=O)(=O)NCC(c2ccco2)N2CCc3ccccc3C2)c1 (configuration not stated) | 29 | 64.3% (inactive)
